{"source": "PubChem BioAssay AID434961", "about": "(Broad Institute, 2010)", "note": "Screen size: about 7,700 compounds; about 15 (0.2%) were called active. About 6% were inconclusive and are not listed. The sample holds actives, similar compounds and a random draw of the others, so the mix is not that of the screen. Unmarked numbers belong to inactive results.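 The calls were made as follows: active = more than half of replicate wells with inhibition above about 18% (limit read from the data, passing the limit was not always enough); inconclusive = exactly half of replicate wells above that limit; inactive = fewer than half of replicates above it.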", "data": [{"target": "Regulator of chromosome condensation (Homo sapiens) + GTP-binding nuclear protein Ran (Homo sapiens) + Importin subunit beta-1 (Homo sapiens) (UniProt P18754+P62826+Q14974)", "test": "inhibitors of Ran–importin-beta complex formation, primary screen, biochemical, CFP-Ran/YFP-importin-beta FRET, RCC1, cell-free (AID 434961);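 also: 0% = DMSO wells and 100% inhibition = RanGDP control wells on each plate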", "details": "stronger effect = higher value, concentration not given here", "values": [{"smiles": "CNC[C@H]1Oc2c(NC(=O)Nc3c(C)noc3C)cccc2C(=O)N([C@@H](C)CO)C[C@H]1C", "inhibition": "1.31%"}, {"smiles": "Cc1noc(C)c1NC(=O)N(C)C[C@H]1Oc2ccc(N(C)C)cc2CC(=O)N([C@@H](C)CO)C[C@H]1C", "inhibition": "-0.258%"}, {"smiles": "Cc1noc(C)c1NC(=O)N(C)C[C@@H]1Oc2c(NC(=O)c3ccc(-c4nccs4)cc3)cccc2C(=O)N([C@@H](C)CO)C[C@@H]1C", "inhibition": "-3.18%"}, {"smiles": "C[C@@H]1CN([C@H](C)CO)C(=O)c2cc(NS(C)(=O)=O)ccc2O[C@@H](C)CCCCO[C@@H]1CN(C)Cc1ccncc1", "inhibition": "30% (active)"}, {"smiles": "Cc1noc(C)c1NC(=O)N(C)C[C@@H]1Oc2ccc(NC(=O)Cc3ccccc3)cc2C(=O)N([C@@H](C)CO)C[C@H]1C", "inhibition": "6.07%"}, {"smiles": "C[C@H](CO)N1C[C@H](C)[C@@H](CN(C)C(=O)Nc2cccc3ccccc23)Oc2ccc(NC(=O)NC3CCCCC3)cc2CC1=O", "inhibition": "-2.7%"}, {"smiles": "C[C@H](CO)N1C[C@H](C)[C@@H](CN(C)C(=O)Nc2ccc(F)cc2)Oc2c(NS(=O)(=O)c3ccc(Cl)cc3)cccc2C1=O", "inhibition": "2.75%"}, {"smiles": "COc1ccc(S(=O)(=O)Nc2ccc3c(c2)C(=O)N([C@@H](C)CO)C[C@@H](C)[C@@H](CN(C)S(=O)(=O)c2cccs2)O3)cc1", "inhibition": "-0.91%"}, {"smiles": "C[C@H](CO)N1C[C@H](C)[C@@H](CN(C)Cc2ccncc2)Oc2c(NS(C)(=O)=O)cccc2C1=O", "inhibition": "29.9% (active)"}, {"smiles": "C[C@H]1CCCCO[C@H](CN(C)C(=O)CCC(F)(F)F)[C@@H](C)CN([C@@H](C)CO)C(=O)c2cc(NC(=O)CCC(F)(F)F)ccc2O1", "inhibition": "4.31%"}, {"smiles": "Cc1noc(C)c1S(=O)(=O)Nc1ccc2c(c1)CC(=O)N([C@@H](C)CO)C[C@@H](C)[C@H](CN(C)C(=O)Nc1ccc(F)cc1)O2", "inhibition": "-0.469%"}, {"smiles": "Cc1noc(C)c1NC(=O)N(C)C[C@@H]1Oc2ccc(NC(=O)Nc3cccc4ccccc34)cc2C(=O)N([C@H](C)CO)C[C@H]1C", "inhibition": "-0.0777%"}, {"smiles": "C[C@@H]1CN([C@@H](C)CO)C(=O)c2cc(NS(=O)(=O)c3ccccc3)ccc2O[C@@H](C)CCCCO[C@H]1CN(C)Cc1ccncc1", "inhibition": "-2.17%"}, {"smiles": "COc1ccc(CN(C)C[C@@H]2Oc3ccc(NC(=O)Nc4ccc(C(F)(F)F)cc4)cc3CC(=O)N([C@H](C)CO)C[C@@H]2C)cc1", "inhibition": "1.78%"}, {"smiles": "Cc1noc(C)c1NC(=O)N(C)C[C@@H]1Oc2ccc(NS(=O)(=O)c3cccs3)cc2C(=O)N([C@H](C)CO)C[C@@H]1C", "inhibition": "-1.63%"}, {"smiles": "C[C@@H]1CN([C@@H](C)CO)C(=O)c2cc(NS(=O)(=O)c3cccs3)ccc2O[C@@H](C)CCCCO[C@@H]1CN(C)C", "inhibition": "-3.73%"}, {"smiles": "C[C@H]1CCCCO[C@@H](CN(C)Cc2ccncc2)[C@@H](C)CN([C@@H](C)CO)C(=O)c2cc(N(C)C)ccc2O1", "inhibition": "1.7%"}, {"smiles": "CC(C)NC(=O)N(C)C[C@H]1OCCCC[C@H](C)Oc2ccc(NC(=O)CCCN(C)C)cc2C(=O)N([C@H](C)CO)C[C@@H]1C", "inhibition": "-1.47%"}, {"smiles": "Cc1noc(C)c1S(=O)(=O)N(C)C[C@@H]1Oc2ccc(NC(=O)C3CCCCC3)cc2CC(=O)N([C@@H](C)CO)C[C@@H]1C", "inhibition": "-3.61%"}, {"smiles": "C[C@@H]1CCCCO[C@H](CN(C)C(=O)Nc2ccccc2)[C@@H](C)CN([C@H](C)CO)C(=O)c2cc(NC(=O)Cc3ccccc3)ccc2O1", "inhibition": "0.496%"}, {"smiles": "C[C@@H]1CCCCO[C@@H](CN(C)C(=O)CCC(F)(F)F)[C@@H](C)CN([C@@H](C)CO)C(=O)c2cc(NC(=O)CCC(F)(F)F)ccc2O1", "inhibition": "17.9% (active)"}, {"smiles": "C[C@@H]1CCCCO[C@H](CN(C)C(=O)C2CCCCC2)[C@H](C)CN([C@H](C)CO)C(=O)c2cc(NC(=O)Nc3ccccc3)ccc2O1", "inhibition": "1.96%"}, {"smiles": "C[C@H](CO)N1C[C@H](C)[C@@H](CN(C)S(=O)(=O)c2ccccc2)Oc2ccc(NC(=O)NC3CCCCC3)cc2C1=O", "inhibition": "3.44%"}, {"smiles": "Cc1noc(C)c1NC(=O)Nc1ccc2c(c1)C(=O)N([C@H](C)CO)C[C@@H](C)[C@@H](CN(C)C(=O)Nc1c(C)noc1C)OCCCC[C@@H](C)O2", "inhibition": "20.4% (active)"}, {"smiles": "Cc1noc(C)c1NC(=O)Nc1ccc2c(c1)CC(=O)N([C@@H](C)CO)C[C@H](C)[C@@H](CN(C)S(=O)(=O)c1cccs1)O2", "inhibition": "0.0231%"}, {"smiles": "C[C@@H]1CN([C@H](C)CO)C(=O)c2cccc(NC(=O)c3ccc(-c4nccs4)cc3)c2O[C@@H]1CN(C)CC1CC1", "inhibition": "29.6% (active)"}, {"smiles": "C[C@@H]1CN([C@H](C)CO)C(=O)Cc2cc(NC(=O)Nc3ccc4c(c3)OCO4)ccc2O[C@@H]1CN(C)CC1CC1", "inhibition": "24.2% (active)"}, {"smiles": "C[C@H]1CN([C@@H](C)CO)C(=O)c2cccc(NS(=O)(=O)c3cn(C)cn3)c2O[C@H]1CN(C)C", "inhibition": "31% (active)"}, {"smiles": "C[C@@H]1CN([C@@H](C)CO)C(=O)c2cccc(NC(=O)c3ccncc3)c2O[C@H]1CN(C)S(=O)(=O)c1cccs1", "inhibition": "0.118%"}, {"smiles": "C[C@H](CO)N1C[C@H](C)[C@H](CN(C)C(=O)c2ccccc2)OCc2cnnn2CCCC1=O", "inhibition": "3.45%"}, {"smiles": "COC(=O)N(C)C[C@H]1OCc2cn(nn2)CCCC(=O)N([C@H](C)CO)C[C@@H]1C", "inhibition": "-1.56%"}, {"smiles": "C[C@@H]1CCCCO[C@H](CN(C)Cc2ccc3c(c2)OCO3)[C@@H](C)CN([C@H](C)CO)C(=O)c2cc(NC(=O)CCCN(C)C)ccc2O1", "inhibition": "20.5% (active)"}, {"smiles": "C[C@H]1CN([C@@H](C)CO)C(=O)Cc2cc(NC(=O)Cc3ccccc3)ccc2O[C@@H]1CN(C)S(=O)(=O)c1cccs1", "inhibition": "-0.944%"}, {"smiles": "Cc1cc(C(=O)Nc2cccc3c2O[C@@H](CN(C)CC2CC2)[C@@H](C)CN([C@@H](C)CO)C3=O)n(C)n1", "inhibition": "-1.14%"}, {"smiles": "COc1ccc(S(=O)(=O)Nc2ccc3c(c2)CC(=O)N([C@H](C)CO)C[C@H](C)[C@H](CN(C)S(=O)(=O)c2cn(C)cn2)O3)cc1", "inhibition": "5.44%"}, {"smiles": "C[C@@H]1CCCCO[C@H](CN(C)C(=O)Nc2ccccc2)[C@@H](C)CN([C@@H](C)CO)C(=O)c2cc(NC(=O)CCCN(C)C)ccc2O1", "inhibition": "-3.05%"}, {"smiles": "COc1ccc(CN(C)C[C@H]2Oc3ccc(NC(=O)Nc4ccc(C(F)(F)F)cc4)cc3C(=O)N([C@@H](C)CO)C[C@H]2C)cc1", "inhibition": "31.1% (active)"}, {"smiles": "C[C@H](CO)N1C[C@H](C)[C@H](CN(C)Cc2ccncc2)OCCCC[C@H](C)Oc2ccc(NC(=O)CCCN(C)C)cc2C1=O", "inhibition": "1.3%"}, {"smiles": "C[C@@H]1CN([C@@H](C)CO)C(=O)c2cccc(NC(=O)Nc3ccc(C(F)(F)F)cc3)c2O[C@H]1CN(C)C(=O)Nc1ccc(F)cc1", "inhibition": "1.42%"}, {"smiles": "COc1ccc(CN(C)C[C@H]2Oc3ccc(NC(=O)Nc4ccc(C(F)(F)F)cc4)cc3C(=O)N([C@@H](C)CO)C[C@@H]2C)cc1", "inhibition": "-6.63%"}, {"smiles": "COC(=O)N(C)C[C@H]1OCc2cn(nn2)CCCC(=O)N([C@@H](C)CO)C[C@H]1C", "inhibition": "18.2% (active)"}, {"smiles": "C[C@@H]1CN([C@@H](C)CO)C(=O)c2cccc(NS(=O)(=O)c3cccs3)c2O[C@@H]1CN(C)Cc1ccc(C(=O)O)cc1", "inhibition": "-3.95%"}, {"smiles": "C[C@@H]1CN([C@@H](C)CO)C(=O)c2cc(NC(=O)C3CC3)ccc2O[C@@H]1CN(C)C(=O)Nc1ccccc1", "inhibition": "-1.01%"}, {"smiles": "C[C@@H]1CCCCO[C@@H](CN(C)C(=O)CCC(F)(F)F)[C@@H](C)CN([C@@H](C)CO)C(=O)c2cc(NS(=O)(=O)c3cccs3)ccc2O1", "inhibition": "5.99%"}, {"smiles": "C[C@@H]1CN([C@@H](C)CO)C(=O)Cc2cc(NC(=O)c3ccncc3)ccc2O[C@H]1CN(C)C(=O)Nc1ccccc1", "inhibition": "3.73%"}, {"smiles": "C[C@H]1CN([C@@H](C)CO)C(=O)c2cccc(NS(C)(=O)=O)c2O[C@H]1CN(C)Cc1ccncc1", "inhibition": "7.75%"}, {"smiles": "C[C@H]1CN([C@@H](C)CO)C(=O)c2cccc(NS(=O)(=O)c3cn(C)cn3)c2O[C@@H]1CN(C)CC1CC1", "inhibition": "-0.875%"}, {"smiles": "C[C@H]1CN([C@@H](C)CO)C(=O)c2cccc(NC(=O)c3ccc(-c4nccs4)cc3)c2O[C@H]1CN(C)C(=O)Nc1ccccc1", "inhibition": "18.7% (active)"}, {"smiles": "C[C@@H]1CCCCO[C@@H](CN(C)S(=O)(=O)c2cn(C)cn2)[C@H](C)CN([C@@H](C)CO)C(=O)c2cc(NC(=O)c3ccccc3)ccc2O1", "inhibition": "1.13%"}, {"smiles": "Cc1noc(C)c1S(=O)(=O)Nc1cccc2c1O[C@H](CN(C)C(=O)NC1CCCCC1)[C@H](C)CN([C@@H](C)CO)C2=O", "inhibition": "-6.51%"}, {"smiles": "C[C@@H]1CN([C@@H](C)CO)C(=O)Cc2cc(NC(=O)c3ccncc3)ccc2O[C@@H]1CN(C)C(=O)Nc1cccc2ccccc12", "inhibition": "2.94%"}, {"smiles": "C[C@@H]1CCCCO[C@H](CN(C)C(=O)CCCN(C)C)[C@@H](C)CN([C@H](C)CO)C(=O)c2cc(NS(=O)(=O)c3cccs3)ccc2O1", "inhibition": "-2.86%"}, {"smiles": "COc1ccc(CN(C)C[C@H]2Oc3ccc(NC(=O)Cc4cn(C)c5ccccc45)cc3C(=O)N([C@H](C)CO)C[C@H]2C)cc1", "inhibition": "-2.11%"}, {"smiles": "C[C@@H]1CN([C@H](C)CO)C(=O)c2cccc(NS(=O)(=O)c3ccc(Cl)cc3)c2O[C@@H]1CN(C)C", "inhibition": "-2.17%"}, {"smiles": "C[C@@H]1CN([C@H](C)CO)C(=O)c2cc(NS(=O)(=O)c3cn(C)cn3)ccc2O[C@H]1CN(C)C(=O)Nc1ccc2c(c1)OCO2", "inhibition": "0.416%"}, {"smiles": "C[C@@H]1CCCCO[C@H](CN(C)C)[C@@H](C)CN([C@H](C)CO)C(=O)c2cc(NC(=O)Cc3ccccc3)ccc2O1", "inhibition": "-1.13%"}, {"smiles": "CNC[C@H]1OCCCC[C@H](C)Oc2ccc(NS(=O)(=O)c3cccs3)cc2C(=O)N([C@@H](C)CO)C[C@@H]1C", "inhibition": "1.28%"}]}]}
